# A selection: hits, their analogues and other compounds. The true share with any hit is near 3.4%.
# GalR3 antagonist = human GalR3 antagonism; O60755; HEK293 GalR3-CNG cAMP membrane potential fluorescence; galR3 body fused to GalR1 C-terminus; inhibition, % at 3 µM; 0.44% of 360,000 active;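 active = inhibition above the screen-wide average plus 3 SD, cut at about 13% in these data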;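 note: forskolin and galanin both at EC90 stimulate the cells; cAMP rise reported by CNG channel membrane potential dye signal; 0% = forskolin plus galanin with DMSO and 100% = forskolin alone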
# Target sequence (O60755 1-299 limits assumed): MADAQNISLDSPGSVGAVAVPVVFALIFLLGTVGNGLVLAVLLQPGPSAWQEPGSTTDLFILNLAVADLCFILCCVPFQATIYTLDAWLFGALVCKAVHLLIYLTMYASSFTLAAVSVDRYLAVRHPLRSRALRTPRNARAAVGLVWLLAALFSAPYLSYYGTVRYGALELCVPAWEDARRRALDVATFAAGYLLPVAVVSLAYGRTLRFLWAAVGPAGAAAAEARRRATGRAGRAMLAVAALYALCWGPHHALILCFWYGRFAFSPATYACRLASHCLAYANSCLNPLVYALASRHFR
# Gli-Sufu antag = antagonists of Gli-Sufu signaling. Sufu-KO-LIGHT fibroblasts, Gli luciferase reporter luminescence. inhibition, % at 5 µM. 0.74% of 340,000 active. AID 588413;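 active = inhibition above about 55%, limit read from the data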;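 note: 0% = DMSO-treated cells and 100% = wells with medium but no cells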
# FXN GAA850 act = increases GAA850 frataxin promoter reporter activity; HEK293 lucGAA850 FXN promoter luciferase reporter, 24 h; percent of 10 µM SAHA response; activation, % at 6 µM; 0.56% of 360,000 active; AID 540364;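 active = activation above the average of all compounds screened plus 3 SD, cutoff fixed separately per campaign, cut at about 7.5% in these data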;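 note: 0% = DMSO wells and 100% = 10 µM SAHA wells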
# H9c2 protect = myocardial damage modulation in H9c2 cells; H9c2 cardiomyocytes, H2O2 injury protection, ATPLite, 2 h; protection from H2O2 cell death, % at 20 µM; 0.63% of 360,000 active; AID 588492;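 active = compounds giving at least 50% protection of heart cells from peroxide-induced death in the single-dose screen, raw or plate-pattern-corrected value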;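 note: 0% = DMSO wells with peroxide and 100% = DMSO wells without peroxide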
# SMARCA2 act = SMARCA2 function activation, primary screen; 1% of 370,000 active; activation, % at 9.1 µM; MG213 cells, MMTV-luciferase reporter, dexamethasone, overnight; AID 652017; in the data active = activation above about 7.8%;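 note: 0% = vehicle wells and 100% = reference activator wells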
# NR2F2 inh = inhibitors of human COUP-TFII (NR2F2); P24468; HEK293T NGFI-A luciferase reporter, luminescence; inhibition, % at 8.6 µM; 0.7% of 370,000 active;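 active = inhibition above a per-plate cutoff, mean inhibition of test wells between control levels plus 3 SD, cut at about 38% in these data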;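 note: cells cotransfected with COUP-TFII expression vector driving the NGFI-A reporter; 0% = median of COUP-TF2 test wells and 100% = reporter-only cells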
# Target sequence (P24468 whole entry, looked up): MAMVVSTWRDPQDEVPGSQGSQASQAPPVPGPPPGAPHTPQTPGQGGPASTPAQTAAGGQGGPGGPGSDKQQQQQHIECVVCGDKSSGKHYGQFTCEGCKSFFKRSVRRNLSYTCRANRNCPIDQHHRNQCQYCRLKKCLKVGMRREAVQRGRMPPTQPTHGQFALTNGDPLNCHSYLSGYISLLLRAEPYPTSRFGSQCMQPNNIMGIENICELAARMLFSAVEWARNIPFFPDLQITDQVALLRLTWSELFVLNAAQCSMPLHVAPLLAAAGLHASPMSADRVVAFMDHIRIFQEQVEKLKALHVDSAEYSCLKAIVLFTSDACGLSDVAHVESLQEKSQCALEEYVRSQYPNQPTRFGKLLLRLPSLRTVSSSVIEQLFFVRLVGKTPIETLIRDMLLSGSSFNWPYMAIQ
# Gal4-VP16 ctr = inhibits VP16 reporter, flagging COUP-TFII antagonist hits | HEK293 Gal4-VP16 luciferase reporter, luminescence | shares compounds with NR2F2 inh | inhibition, % at 8.5 µM | AID 687007 | 25% of 2,500 active; in the data active = inhibition above about 13%
# COUP-TFII conf = COUP-TFII (NR2F2) inhibition, confirmation assay; shares compounds with NR2F2 inh; HEK293 NGFI-A luciferase reporter, luminescence; inhibition, % at 8.5 µM; 45% of 2,500 active;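 active = mean inhibition over three repeats above a set limit taken from the earlier primary screen, cut at about 38% in these data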;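 note: 100% = cells given the luciferase reporter alone without the COUP-TF2 vector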
# * hit, by the source's call; . = not tested or not shown.
SMILES,GalR3 antagonist,Gli-Sufu antag,FXN GAA850 act,H9c2 protect,SMARCA2 act,NR2F2 inh,Gal4-VP16 ctr,COUP-TFII conf
COc1ccc(C(=O)C2CCN(c3ncnc4sccc34)CC2)cc1,.,.,.,.,.,76.2*,4.5,68.3*
CCn1c(C)cc(C(=O)CN2C(=O)c3ccccc3S2(=O)=O)c1C,-8.9,63.8*,-11.0,-1.6,-4.3,40.7*,40.6*,72.5*
CC1Cc2cc(-c3csc(NC(=O)Cc4cccs4)n3)ccc2N1S(C)(=O)=O (centres undefined),10.1,-10.1,-12.1,-5.4,-8.1,81.2*,-1.9,85.4*
Cc1ccc(-c2csc3ncnc(NCCN4CCOCC4)c23)cc1,-4.7,-13.2,-2.6,3.7,-4.3,38.0*,9.5,24.3
Cc1ccc(S(=O)(=O)NCc2ccccc2)s1,-5.3,-19.3,0.0,-4.3,4.6,10.2,.,.
CN=c1scc(-c2ccccc2F)n1/N=C/c1ccc[nH]1,-4.2,86.4*,-15.8,-20.3,-13.8,106.5*,86.0*,107.0*
Cc1ccc(-n2c(C)cc(C(=O)NS(=O)(=O)c3ccc(C)cc3)c2C)cc1,-1.4,27.2,0.7,5.3,-4.2,8.0,.,.
COc1ccc(CNC(=O)c2cccc(S(=O)(=O)N3CCCCC3)c2)cc1OC,5.8,9.3,-4.0,-14.7,-1.7,64.3*,3.2,44.6*
CN(C)C1=NC[C@H](Cc2ccccc2)N1CCCC1CCCCC1,-11.7,50.0,-3.7,-27.2,0.5,-9.4,.,.
CCNC(=O)COC(=O)C1C(C(=O)OCC)=C(C)NC(C)=C1C(=O)OCC,-3.9,6.2,0.7,2.9,-2.9,12.3,.,.
O=[N+]([O-])c1ccc2nc(CNc3nc(N4CCOCC4)nc4c3ncn4-c3ccsc3)[nH]c2c1,.,.,.,.,.,58.3*,28.3*,48.1*
O=C(c1ccccc1)N1CCN(c2ncnc3sc4c(c23)CCC4)CC1,-4.8,41.6,-0.8,-32.2,-2.9,40.0*,-7.2,10.4
CN(C)c1nc(OCCOC(=O)Nc2ccc(Cl)cc2Cl)nc(N(C)C)n1,.,3.3,-0.1,-6.6,.,.,.,.
OC1(Cc2ccccc2)CCN(c2ncnc3sccc23)CC1,.,.,.,.,.,71.0*,-0.6,61.7*
O=C(Nc1ccc2c(c1)OCCO2)C(c1cc2ccccc2o1)N1CCN(c2ccc(F)cc2)CC1 (centres undefined),-7.2,.,.,-2.5,-3.4,39.2*,-28.9,0.9
Cn1nc(-c2ccccn2)nc2c(=O)n(C)c(=O)nc1-2,-10.7,3.3,-17.6,-16.0,-11.9,53.7*,30.3*,33.0
O=C(c1ccc(Cl)cc1)C1CCN(c2ncnc3sccc23)CC1,.,.,.,.,.,69.0*,0.0,55.8*
CCN(CC)c1ccc(/C=C/c2ccc3ccc(OC)cc3[n+]2CC)cc1,-10.3,84.3*,-7.8,-20.2,-4.2,51.4*,20.2*,66.8*
COc1cc(OC)c(/C=N/NC(=O)c2ccncc2)c(OC)c1,-9.8,-12.3,0.6,10.0,1.9,1.6,.,.
Cc1ccc(/C=C/c2ccc(N(C)C)cc2)[n+](C)c1,-7.9,84.7*,-5.3,-19.4,-4.9,65.0*,-6.1,55.3*
CC(=O)c1ccc(N2CCN(C(=S)Nc3ccc(Cl)c(Cl)c3)CC2)cc1,-1.7,7.9,2.0,-5.8,-1.6,12.4,.,.
O=S(=O)(N[C@@H]1CCCC[C@H]1N1CCOCC1)c1ccc(Cl)cc1,.,.,.,.,.,-12.6,.,.
COc1cccc2c3c(c(=O)[nH]c12)CCC(C)(C)O3,-1.8,2.4,0.3,-5.9,-1.3,-18.0,.,.
Cc1ccc(Cn2c(SCC(C)C)nc3c2c(=O)n(C)c(=O)n3C)cc1,-1.2,15.6,1.9,-15.1,-0.2,-2.0,.,.
CCOC(=O)C1C[C@@H](O)C=CC1=O (some centres undefined),.,.,.,.,.,16.1,.,.
SMILES,GalR3 antagonist,Gli-Sufu antag,FXN GAA850 act,H9c2 protect,SMARCA2 act,NR2F2 inh,Gal4-VP16 ctr,COUP-TFII conf
Cc1ccc(F)cc1CNC(=O)c1cc(COc2ccc3ncccc3c2)on1,-10.3,21.1,0.8,-19.3,-6.2,41.1*,6.1,49.5*
Cc1ccccc1C(=O)N1CCC(C(=O)Nc2ccc(C)c(S(=O)(=O)N3CCCCC3)c2)CC1,-7.2,14.4,-2.1,-13.4,-4.5,41.6*,-6.2,13.1
CCOC(=O)c1c(C)[nH]c(C(=O)OCC(=O)Nc2sccc2C(N)=O)c1C,-2.2,51.0,-6.9,-4.6,-5.9,52.2*,-34.5,44.9*
COC(=O)CCNC(=O)Cc1ccc(S(=O)(=O)N2CCCCC2)s1,-4.6,-7.8,-0.5,2.8,0.4,25.2,.,.
CCCCNC(=O)c1nc(C2CCN(S(=O)(=O)c3ccc(OC(F)(F)F)cc3)CC2)oc1-c1ccccc1,-6.0,.,.,.,2.5,2.2,.,.
CCOC(=O)[C@@]12CCCC=C1N(CCc1ccc(Cl)cc1)C(=O)[C@H]2CC(=O)N1CCCC1,.,.,.,.,-5.6,44.4*,7.1,39.7*
Cc1nc(N2CCN(C(=O)COc3ccccc3C)CC2)c2c3c(sc2n1)CCCC3,.,.,.,.,.,75.7*,-7.5,-17.5
COc1ccc(CCNC(=O)CSc2nc3c(sc(=S)n3-c3ccccc3)c(=O)[nH]2)cc1OC,-5.2,.,-0.9,-0.2,0.1,13.4,.,.
Cn1nc(C(C)(C)C)cc1C(=O)NCC1CCN(C(=O)C(=O)c2cc3ccccc3o2)CC1,-7.6,.,.,.,-7.0,40.5*,-3.3,10.8
O=C(Nc1ccc(N2CCN(c3ncccc3C(F)(F)F)CC2)nc1)c1cccs1,-5.7,15.5,-4.2,3.5,-3.9,52.3*,5.4,40.5*
CN(C)S(=O)(=O)c1ccc(C(=O)NC2CCCc3ccccc32)cc1 (centres undefined),0.8,-1.3,-0.8,13.6,-0.1,63.3*,-2.8,-2.4
CCSc1nc2sc3c(c2c(=O)[nH]1)CCCC3,-6.5,1.4,-0.1,-6.8,2.8,-4.0,.,.
c1ccc(-c2cc(CSc3nc4ccccc4[nH]3)on2)cc1,-6.3,-5.4,-2.0,-24.2,-2.0,40.0*,-7.5,13.7
Cc1ccc(SC[C@H](Cc2ccccc2)N2CCN(CCc3ccccc3)CCC2=O)cc1,-5.7,15.3,-0.2,-14.3,1.5,-6.0,.,.
C=CCn1c(SCC(=O)Nc2ccc(CCCC)cc2)nnc1-c1ccc(Cl)cc1,.,.,.,.,-6.0,-56.2,.,.
